Test results taken from PubChem BioAssay AID1159580 (chemical genetic matrix, 2015).
In all, about 5,500 compounds went through this assay and about 2,000 (36%) were called active. Not shown: some 18% with an inconclusive outcome. Cut-off read from the data, not from the text of the source: active = normalized growth mostly below about 0.91 (no sharp cut-off); inconclusive = no clear call, values can overlap the other calls; inactive = mostly above about 0.92. This is one part of the list.

Assay: chemical genetic growth profiling, strain panel (AID 1159580);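 note: tested at 20 µM; growth read once vehicle control cultures reached saturation at 30 °C; 1 = growth at the plate median or of vehicle wells; lower values mean less growth of the strain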
Conditions: S. cerevisiae deletion strains, growth OD
[1] = locus YAL040C, strain CLN3, active compounds read low
[2] = locus YCL061C, strain MRC1 (second series), active compounds read low
[3] = locus YDR363W, strain ESC2, active compounds read low
[4] = locus YER002W, strain NOP16, active compounds read low
[5] = locus YGR078C, strain PAC10, active compounds read low
[6] = locus YJR075W, strain HOC1, active compounds read low
[7] = locus YMR307W, strain GAS1, active compounds read low
[8] = locus YNL175C, strain NOP13, active compounds read low
[9] = locus YNL197C, strain WHI3, active compounds read low
[10] = locus YNL224C, strain SQS1, active compounds read low
[11] = locus YOR083W, strain WHI5 (second series), active compounds read low
[12] = locus YPL055C, strain LGE1, active compounds read low
[13] = locus YPL241C, strain CIN2, active compounds read low
[14] = locus YAL013W, strain DEP1, active compounds read low

Measured: normalized growth

CC(C)(C)c1onc(OCP(=O)(O)O)c1CC(N)C(=O)O (stereo not drawn)
inactive: [1] 1 | [2] 0.997 | [3] 1.02 | [4] 0.996 | [5] 1.01 | [6] 1 | [7] 1.03 | locus YNL128W, strain TEP1, active compounds read low 1.03 | [8] 0.999 | [9] 1.01 | [10] 1.01 | [11] 1.06 | [12] 1 | [13] 0.999

O=C(O)C1=CCCN(CCON=C(c2ccccc2)c2ccccc2)C1
inactive: [14] 1 | [1] 1.04 | [2] 1 | locus YDR150W, strain NUM1, active compounds read low 1 | [3] 0.976 | [4] 0.97 | [5] 0.993 | [6] 1 | locus YMR263W, strain SAP30, active compounds read low 1 | [8] 0.987 | [9] 0.981 | [10] 0.993 | [11] 0.987 | [12] 1 | [13] 1

COc1ccc(CCNC[C@@H](O)c2ccc(O)cc2)cc1OC
inactive: [14] 1.01 | [1] 0.995 | [2] 0.993 | [3] 1.02 | [4] 1.01 | [7] 0.944 | locus YNL153C, strain GIM3, active compounds read low 0.999 | [8] 0.992 | [9] 0.981 | [10] 0.989 | [11] 0.986

CNCC(O)c1cccc(O)c1 (stereo not drawn)
inactive: [14] 0.992 | [1] 0.974 | [2] 0.988 | [3] 0.99 | [4] 1.01 | locus YGR229C, strain SMI1, active compounds read low 1.01 | [7] 0.968 | [8] 1.01 | [9] 0.998 | [10] 1 | locus YNL322C, strain KRE1, active compounds read low 0.976 | [11] 1.02 | [12] 0.984
